Measured values reported in PubChem BioAssay AID1159580 (chemical genetic matrix, 2015).
Screen size: about 5,500 compounds; about 2,000 (36%) were called active. About 18% were inconclusive and are not listed. Cut-off read from the data, not from the text of the source: active = normalized growth mostly below about 0.91 (no sharp cut-off); inconclusive = no clear call, values can overlap the other calls; inactive = mostly above about 0.92. This is one part of the list.

Assay: chemical genetic growth profiling, strain panel (AID 1159580);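 note: tested at 20 µM; growth read once vehicle control cultures reached saturation at 30 °C; 1 = growth at the plate median or of vehicle wells; lower values mean less growth of the strain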
Details: growth OD

Measured: normalized growth

CC(=O)Oc1cccc2c1C(=O)c1c(OC(C)=O)cc(C(=O)O)cc1C2=O
inactive: S. cerevisiae deletion strains, locus YJR075W, strain HOC1, active compounds read low 0.994 | S. cerevisiae deletion strains, locus YKL009W, strain mrt4, active compounds read low 0.986 | S. cerevisiae deletion strains, locus YKL068W, active compounds read low 0.993 | S. cerevisiae deletion strains, locus YKL085W, strain MDH1 (second series), active compounds read low 1 | S. cerevisiae deletion strains, locus YKL085W, strain MDH1, active compounds read low 1 | S. cerevisiae deletion strains, locus YKL190W, strain CNB1, active compounds read low 0.986 | S. cerevisiae deletion strains, locus YKR091W, strain srl3, active compounds read low 0.944 | S. cerevisiae deletion strains, locus YLL041C, strain sdh2, active compounds read low 0.954 | S. cerevisiae deletion strains, locus YLR039C, strain RIC1, active compounds read low 1.02 | S. cerevisiae deletion strains, locus YLR058C, strain SHM2, active compounds read low 1 | S. cerevisiae deletion strains, locus YLR113W, strain HOG1, active compounds read low 1 | S. cerevisiae deletion strains, locus YLR262C, strain YPT6 (second series), active compounds read low 0.891 | S. cerevisiae deletion strains, locus YLR262C, strain YPT6, active compounds read low 1.05 | S. cerevisiae deletion strains, locus YLR320W, strain mms22, active compounds read low 0.908 | S. cerevisiae deletion strains, locus YLR330W, strain CHS5, active compounds read low 1.01 | S. cerevisiae deletion strains, locus YLR342W, strain FKS1 (second series), active compounds read low 1.05 | S. cerevisiae deletion strains, locus YLR357W, strain rsc2, active compounds read low 0.859 | S. cerevisiae deletion strains, locus YLR370C, strain arc18, active compounds read low 0.917 | S. cerevisiae deletion strains, locus YLR384C, strain iki3, active compounds read low 0.954 | S. cerevisiae deletion strains, locus YML016C, strain PPZ1, active compounds read low 1.01 | S. cerevisiae deletion strains, locus YML120C, strain ndi1, active compounds read low 0.943 | S. cerevisiae deletion strains, locus YMR125W, strain sto1, active compounds read low 0.94 | S. cerevisiae deletion strains, locus YMR129W, active compounds read low 0.947 | S. cerevisiae deletion strains, locus YMR205C, strain PFK2, active compounds read low 0.948 | S. cerevisiae deletion strains, locus YMR231W, strain pep5, active compounds read low 0.942 | S. cerevisiae deletion strains, locus YMR263W, strain SAP30, active compounds read low 1 | S. cerevisiae deletion strains, locus YMR307W, strain GAS1, active compounds read low 1.18 | S. cerevisiae deletion strains, locus YNL067W, strain RPL9B, active compounds read low 1.01 | S. cerevisiae deletion strains, locus YNL128W, strain TEP1, active compounds read low 0.993 | S. cerevisiae deletion strains, locus YNL153C, strain GIM3, active compounds read low 1.01 | S. cerevisiae deletion strains, locus YNL183C, strain NPR1, active compounds read low 0.896 | S. cerevisiae deletion strains, locus YNL209W, strain ssb2, active compounds read low 0.93 | S. cerevisiae deletion strains, locus YNL233W, strain BNI4, active compounds read low 1.02 | S. cerevisiae deletion strains, locus YNL248C, strain rpa49, active compounds read low 0.948 | S. cerevisiae deletion strains, locus YNL250W, strain rad50, active compounds read low 0.992 | S. cerevisiae deletion strains, locus YNL271C, strain bni1, active compounds read low 0.997 | S. cerevisiae deletion strains, locus YNL298W, strain CLA4, active compounds read low 0.995 | S. cerevisiae deletion strains, locus YNL322C, strain KRE1, active compounds read low 1 | S. cerevisiae deletion strains, locus YNR049C, strain mso1, active compounds read low 0.956 | S. cerevisiae deletion strains, locus YOL006C, strain TOP1, active compounds read low 1.02 | S. cerevisiae deletion strains, locus YOR001W, strain rrp6, active compounds read low 0.952 | S. cerevisiae deletion strains, locus YOR061W, strain CKA2, active compounds read low 0.996 | S. cerevisiae deletion strains, locus YOR069W, strain VPS5, active compounds read low 1 | S. cerevisiae deletion strains, locus YOR070C, strain gyp1, active compounds read low 0.932 | S. cerevisiae deletion strains, locus YOR080W, strain dia2, active compounds read low 0.938 | S. cerevisiae deletion strains, locus YOR083W, strain WHI5, active compounds read low 0.918 | S. cerevisiae deletion strains, locus YOR106W, strain vam3, active compounds read low 0.905 | S. cerevisiae deletion strains, locus YOR184W, strain ser1, active compounds read low 1.02 | S. cerevisiae deletion strains, locus YOR231W, strain MKK1, active compounds read low 0.95 | S. cerevisiae deletion strains, locus YOR270C, strain vph1, active compounds read low 0.925 | S. cerevisiae deletion strains, locus YOR290C, strain snf2, active compounds read low 0.927 | S. cerevisiae deletion strains, locus YPL055C, strain LGE1, active compounds read low 1.01 | S. cerevisiae deletion strains, locus YPL078C, strain atp4, active compounds read low 0.899 | S. cerevisiae deletion strains, locus YPL106C, strain sse1, active compounds read low 0.989 | S. cerevisiae deletion strains, locus YPL241C, strain CIN2, active compounds read low 1.05 | S. cerevisiae deletion strains, locus YPL256C, strain CLN2, active compounds read low 0.955 | S. cerevisiae deletion strains, locus YPR141C, strain kar3, active compounds read low 0.997 | S. cerevisiae strains, strain wild type, active compounds read low 0.998
active: S. cerevisiae deletion strains, locus YKL160W, strain elf1, active compounds read low 0.901 | S. cerevisiae deletion strains, locus YKR001C, strain vps1, active compounds read low 0.174 | S. cerevisiae deletion strains, locus YKR026C, strain gcn3, active compounds read low 0.908 | S. cerevisiae deletion strains, locus YLL001W, strain dnm1, active compounds read low 0.901 | S. cerevisiae deletion strains, locus YLL026W, active compounds read low 0.917 | S. cerevisiae deletion strains, locus YLR027C, strain aat2, active compounds read low 0.92 | S. cerevisiae deletion strains, locus YLR102C, strain apc9, active compounds read low 0.589 | S. cerevisiae deletion strains, locus YLR221C, strain rsa3, active compounds read low 0.898 | S. cerevisiae deletion strains, locus YLR258W, strain gsy2, active compounds read low 0.909 | S. cerevisiae deletion strains, locus YLR268W, strain sec22, active compounds read low 0.39 | S. cerevisiae deletion strains, locus YLR342W, strain FKS1, active compounds read low 0.891 | S. cerevisiae deletion strains, locus YLR371W, strain rom2, active compounds read low 0.433 | S. cerevisiae deletion strains, locus YLR418C, strain cdc73, active compounds read low 0.28 | S. cerevisiae deletion strains, locus YML032C, strain rad52, active compounds read low 0.392 | S. cerevisiae deletion strains, locus YML124C, strain tub3, active compounds read low 0.537 | S. cerevisiae deletion strains, locus YMR058W, strain fet3, active compounds read low 0.806 | S. cerevisiae deletion strains, locus YMR078C, strain ctf18, active compounds read low 0.826 | S. cerevisiae deletion strains, locus YMR223W, strain ubp8, active compounds read low 0.301 | S. cerevisiae deletion strains, locus YNL071W, strain lat1, active compounds read low 0.901 | S. cerevisiae deletion strains, locus YNL307C, strain MCK1, active compounds read low 0.221 | S. cerevisiae deletion strains, locus YNL322C, strain KRE1 (second series), active compounds read low 0.887 | S. cerevisiae deletion strains, locus YNR052C, strain pop2, active compounds read low 0.135 | S. cerevisiae deletion strains, locus YOL012C, strain htz1 2.42 [resistant] | S. cerevisiae deletion strains, locus YOL147C, strain pex11, active compounds read low 0.433 | S. cerevisiae deletion strains, locus YOR136W, strain idh2, active compounds read low 0.498 | S. cerevisiae deletion strains, locus YOR144C, strain elg1, active compounds read low 0.609 | S. cerevisiae deletion strains, locus YOR265W, strain rbl2, active compounds read low 0.918 | S. cerevisiae deletion strains, locus YOR316C, strain cot1, active compounds read low 0.433 | S. cerevisiae deletion strains, locus YPL051W, strain arl3, active compounds read low 0.867 | S. cerevisiae deletion strains, locus YPL240C, strain hsp82, active compounds read low 0.909 | S. cerevisiae deletion strains, locus YPR119W, strain clb2, active compounds read low 0.63 | S. cerevisiae deletion strains, locus YPR163C, strain tif3, active compounds read low 0.359 | S. cerevisiae deletion strains, locus YPR167C, strain met16, active compounds read low 0.309 | S. cerevisiae deletion strains, strain wtn01, active compounds read low 0.22
